Test in all cases: NCI-60 one-dose screen, 48 h (100 = growth as untreated, 0 = no growth, -100 = all killed)
The test system of one test is SR leukemia. Conditions: 10 µM unless noted.
In another test the test system is RPMI-8226 leukemia. Conditions: 10 µM unless noted.
The next test deals with OVCAR-8 ovarian. Conditions: 10 µM unless noted.
Another test deals with OVCAR-5 ovarian. Conditions: 10 µM unless noted.
The next test has as its system OVCAR-4 ovarian. Conditions: 10 µM unless noted.
In a further test the test system is SK-OV-3 ovarian. Conditions: 10 µM unless noted.
The subject of the next test is IGROV1 ovarian. Conditions: 10 µM unless noted.
A further test deals with OVCAR-3 ovarian. Conditions: 10 µM unless noted.
The next test concerns NCI/ADR-RES ovarian. Conditions: 10 µM unless noted.
A further test relates to T-47D breast. Conditions: 10 µM unless noted.
The next test concerns BT-549 breast. Conditions: 10 µM unless noted.
The test system of the next test is MDA-MB-435 melanoma. Conditions: 10 µM unless noted.
The test system of another test is SW-620 colon. Conditions: 10 µM unless noted.
Another test relates to MCF7 breast. Conditions: 10 µM unless noted.
Another test deals with HCT-116 colon. Conditions: 10 µM unless noted.
The subject of another test is HCC-2998 colon. Conditions: 10 µM.
Another test concerns KM12 colon. Conditions: 10 µM unless noted.

The panel holds about 83,000 compounds, 20% with a hit somewhere; the sample as a whole holds those more often.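 96-well plates, one dose, 48 hours. Percent growth reported; active if below 10.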 Unmarked numbers belong to inactive results. Active and inactive are the calls of the source.

The values that follow come from PubChem BioAssay (NCI).

For `CN1CCC(COc2cnc(-c3cccc(Cn4nc(-c5cccc(C#N)c5)ccc4=O)c3)nc2)CC1`, the growth was -9.84% (active) with SR leukemia; 50.8% in the test with RPMI-8226 leukemia; 59.9% in the test with OVCAR-8 ovarian; 78.9% with OVCAR-5 ovarian; 75.4% in the test on OVCAR-4 ovarian; 70.3% in the test on SK-OV-3 ovarian. The growth with IGROV1 ovarian was 73.3%; in the test on OVCAR-3 ovarian, 81.7%; with NCI/ADR-RES ovarian, 82.2%; in the test with T-47D breast, -49.1% (active); with BT-549 breast, 63.4%; in the test with MDA-MB-435 melanoma, 53.8%. The growth in the test on SW-620 colon is 45.6%; in the test on MCF7 breast, 60.3%; in the test on HCT-116 colon, 22.5%; in the test on HCC-2998 colon, 80.7%; in the test on KM12 colon, 33.7%.
For `CN(c1ncccc1CNc1nc(Nc2ccc3c(c2)CC(=O)N3)ncc1C(F)(F)F)S(C)(=O)=O`, the growth was -6.03% (active) in the test with SR leukemia; -7.65% (active) in the test with RPMI-8226 leukemia; 4.96% (active) with OVCAR-8 ovarian; 7.36% (active) in the test with OVCAR-5 ovarian; -7.63% (active) in the test with OVCAR-4 ovarian; 5.63% (active) in the test with SK-OV-3 ovarian. For the same molecule, the growth in the test with IGROV1 ovarian was 7.61% (active); in the test on OVCAR-3 ovarian, 15.1%; in the test with NCI/ADR-RES ovarian, 56.2%; in the test on T-47D breast it was -2.8% (active); in the test with BT-549 breast, -10.5% (active); with MDA-MB-435 melanoma it was -9.58% (active). Also, the growth was 0.466% (active) in the test on SW-620 colon; 2.39% (active) with MCF7 breast; 1.07% (active) in the test on HCT-116 colon; -13.5% (active) with HCC-2998 colon; 1.83% (active) with KM12 colon.
Turning to `O=C(O)c1ccc2c(c1)nc(Nc1cccc(Cl)c1)c1ccncc12`, the growth with SR leukemia was -11.3% (active); with RPMI-8226 leukemia it was 10.6%; in the test on OVCAR-8 ovarian, 5.65% (active); in the test with OVCAR-5 ovarian it was 10.6%; in the test on OVCAR-4 ovarian, -2.42% (active); with SK-OV-3 ovarian it was -27.1% (active). Also, the growth is -22.2% (active) with IGROV1 ovarian; 2.03% (active) in the test with OVCAR-3 ovarian; 5.81% (active) with NCI/ADR-RES ovarian; -22.1% (active) with T-47D breast; -5.65% (active) in the test with BT-549 breast; 5.4% (active) in the test with MDA-MB-435 melanoma. For the same molecule, the growth in the test on SW-620 colon is 6.63% (active); in the test on MCF7 breast, 5.91% (active); in the test on HCT-116 colon, 3.79% (active); in the test on HCC-2998 colon it was 15.1%; in the test on KM12 colon it was 11.5%.
Take `COc1ccc(F)c(F)c1C(=O)c1cnc(NC2CCN(S(C)(=O)=O)CC2)nc1N`: the growth with SR leukemia is 2.64% (active); in the test with RPMI-8226 leukemia, 0.261% (active); with OVCAR-8 ovarian, 7.37% (active); in the test on OVCAR-5 ovarian it was 12.6%; in the test on OVCAR-4 ovarian it was 8.36% (active); with SK-OV-3 ovarian it was 11.9%. For the same molecule, the growth was 10.2% in the test on IGROV1 ovarian; 13.1% in the test on OVCAR-3 ovarian; 1.6% (active) in the test on NCI/ADR-RES ovarian; -3.23% (active) with T-47D breast; -11.8% (active) in the test on BT-549 breast; -33.3% (active) in the test with MDA-MB-435 melanoma. In addition, the growth is 0.808% (active) in the test on SW-620 colon; 2.53% (active) with MCF7 breast; 4.77% (active) in the test on HCT-116 colon; -26.5% (active) in the test on HCC-2998 colon; 4.84% (active) in the test with KM12 colon.
Turning to `CN(C)C/C=C/C(=O)Nc1cc2c(Nc3ccc(F)c(Cl)c3)ncnc2cc1O[C@H]1CCOC1`, the growth in the test on SR leukemia was -15.8% (active); with RPMI-8226 leukemia, -20.3% (active); in the test on OVCAR-8 ovarian, -2.55% (active); with OVCAR-5 ovarian it was 17%; with OVCAR-4 ovarian, 20.1%; with SK-OV-3 ovarian, -15.1% (active). The growth in the test on IGROV1 ovarian was -27.1% (active); with OVCAR-3 ovarian, -14% (active); in the test on NCI/ADR-RES ovarian, 5.68% (active); in the test with T-47D breast, -6.55% (active); with BT-549 breast it was -1.8% (active); in the test with MDA-MB-435 melanoma, 2.71% (active). Besides, the growth with SW-620 colon was -22.6% (active); in the test on MCF7 breast, 3.59% (active); with HCT-116 colon, -59.8% (active); in the test on HCC-2998 colon, -71% (active); in the test with KM12 colon, -0.867% (active).
For `COC(=O)Nc1nc2ccc(C(=O)c3ccc(N(C)C4COC4)cc3)cc2[nH]1`, the growth with SR leukemia is 14.4%; with RPMI-8226 leukemia, 22.5%; in the test on OVCAR-8 ovarian, 11%; with OVCAR-5 ovarian it was 52.4%; with OVCAR-4 ovarian, 57.2%; in the test with SK-OV-3 ovarian, 6.93% (active). Also, the growth in the test with IGROV1 ovarian is 28.5%; with OVCAR-3 ovarian it was 31.9%; in the test with NCI/ADR-RES ovarian it was 12%; with T-47D breast it was 57.5%; with BT-549 breast it was 9.02% (active); with MDA-MB-435 melanoma, -25.5% (active). For the same molecule, the growth in the test with SW-620 colon was 28.5%; in the test with MCF7 breast, 16.3%; with HCT-116 colon it was 7.08% (active); with HCC-2998 colon, 11%; in the test with KM12 colon it was 15.7%.
`Cn1nccc1Nc1nccc(-c2ccn([C@H](CO)c3ccc(Cl)c(F)c3)c(=O)c2)n1`: the growth in the test on SR leukemia is 112%; in the test on RPMI-8226 leukemia, 113%; in the test on OVCAR-8 ovarian, 104%; with OVCAR-5 ovarian, 46.9%; in the test with OVCAR-4 ovarian it was 98.8%; with SK-OV-3 ovarian, 119%. Besides, the growth in the test with IGROV1 ovarian is 82%; in the test on OVCAR-3 ovarian, 115%; in the test with NCI/ADR-RES ovarian, 89.7%; with T-47D breast, 104%; in the test on BT-549 breast it was 93.6%; in the test on MDA-MB-435 melanoma it was 55.4%. The growth was 62.7% in the test with SW-620 colon; 93.1% in the test on MCF7 breast; 52.5% in the test on HCT-116 colon; 36.9% in the test on HCC-2998 colon; 82.8% in the test with KM12 colon.
In the case of `C#Cc1cccc(Nc2ncnc3cc(OCCOC)c(OCCOC)cc23)c1`, the growth is 51.3% in the test on SR leukemia; 70.1% in the test on RPMI-8226 leukemia; 40.4% in the test with OVCAR-8 ovarian; 48.4% in the test on OVCAR-5 ovarian; 54.3% with OVCAR-4 ovarian; -21.9% (active) with SK-OV-3 ovarian. Also, the growth was 8.02% (active) in the test on IGROV1 ovarian; 64.2% in the test on OVCAR-3 ovarian; 56.9% in the test on NCI/ADR-RES ovarian; 30.9% in the test with T-47D breast; 68.6% with BT-549 breast; 74.7% in the test with MDA-MB-435 melanoma. Also, the growth with SW-620 colon was 74.6%; with MCF7 breast, 88.3%; with HCT-116 colon, 54.1%; with HCC-2998 colon it was 94.8%; in the test on KM12 colon it was 77.8%.
For `CC[C@@H]1C(=O)N(C)c2cnc(Nc3ccc(C(=O)NC4CCN(C)CC4)cc3OC)nc2N1C1CCCC1`, the growth with SR leukemia was -20.7% (active); in the test with RPMI-8226 leukemia, -40.6% (active); in the test with OVCAR-8 ovarian, 21.4%; with OVCAR-5 ovarian, 17.3%; with OVCAR-4 ovarian it was 35.3%; with SK-OV-3 ovarian, -64.3% (active). For the same molecule, the growth in the test with IGROV1 ovarian is -0.189% (active); in the test with OVCAR-3 ovarian, 13.1%; in the test on NCI/ADR-RES ovarian, 24%; in the test with T-47D breast it was -7.47% (active); in the test with BT-549 breast, 17.5%; in the test on MDA-MB-435 melanoma, 2.22% (active). Further, the growth was 12.3% in the test on SW-620 colon; 7.63% (active) in the test on MCF7 breast; 0.114% (active) in the test on HCT-116 colon; -28.6% (active) in the test with HCC-2998 colon; 12.9% in the test with KM12 colon.
